Records with an inconclusive call do not appear. A call without a number means that no potency is given here. The source made the active and inactive calls. Calls follow the shape of the dose curve; as a rule, active = well fitted activation curve with a large enough effect in the signal ratio in the repeat runs (not every such curve was filed as active); inconclusive = weak or mixed curves, or effect the other way; inactive = no such curve, though single readings can be large or run the other way; the % refers to the signal ratio. Positions of bridges follow the written chain, without caps; N, C: chain ends. Non-standard residues stand in square brackets, D forms with d. Residues, ends and D or L forms follow the SMILES beside them. *: point of attachment. X1 = CC[C@@H](C)[C@@H](N)C1=N[C@H](C(=O)*)CS1; d(aIle) = CC[C@H](C)[C@@H](N)C(=O)O; dOrn = NCCC[C@@H](N)C(=O)O
The compounds below were run against Peroxisome proliferator-activated receptor gamma (Homo sapiens) (UniProt P37231) (assay: qHTS assay to identify small molecule agonists of the peroxisome proliferator-activated receptor gamma (PPARg) signaling pathway (AID 743094)). Conditions: HEK293H PPARg-UAS-bla, beta-lactamase FRET ratio, 17 h; series mostly up to 57 µM.
Chain of Peroxisome proliferator-activated receptor gamma (Homo sapiens) (P37231 whole entry, looked up): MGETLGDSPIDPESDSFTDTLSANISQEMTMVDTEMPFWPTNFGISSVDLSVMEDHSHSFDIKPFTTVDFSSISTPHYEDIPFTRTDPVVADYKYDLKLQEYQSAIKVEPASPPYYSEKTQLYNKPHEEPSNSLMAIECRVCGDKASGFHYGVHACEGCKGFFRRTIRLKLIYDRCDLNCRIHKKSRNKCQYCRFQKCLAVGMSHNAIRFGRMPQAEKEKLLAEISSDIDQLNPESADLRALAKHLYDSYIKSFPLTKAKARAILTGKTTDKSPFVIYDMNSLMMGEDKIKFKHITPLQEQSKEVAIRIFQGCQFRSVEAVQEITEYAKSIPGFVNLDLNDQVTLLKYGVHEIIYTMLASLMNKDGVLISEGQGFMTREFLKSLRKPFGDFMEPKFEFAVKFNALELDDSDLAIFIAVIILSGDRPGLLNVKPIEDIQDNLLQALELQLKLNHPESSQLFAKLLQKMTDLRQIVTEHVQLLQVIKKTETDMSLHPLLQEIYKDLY
Summary of the method: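 Agonist activity was taken from a beta-lactamase reporter (FRET substrate, 1 h at room temperature) in HEK293H cells carrying a PPARg UAS-bla construct. Compounds in DMSO were incubated 17 h at 37C after a 5 h cell pre-incubation.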

Row | SMILES | Potency
1 | C/C(=C\C(=O)OCCCCCCCCC(=O)O)C[C@@H]1OC[C@H](C[C@@H]2O[C@H]2[C@@H](C)[C@H](C)O)[C@@H](O)[C@H]1O | inactive
2 | CC(C)[C@H](NC(=O)[C@H](CC(=O)O)NC(=O)[C@H](CCCCN)NC(=O)[C@@H](N)CCCN=C(N)N)C(=O)N[C@@H](Cc1ccc(O)cc1)C(=O)O (H-RKDVY-OH) | inactive
3 | NC(=O)[C@@H]1CCCN1C(=O)[C@H](Cc1cnc[nH]1)NC(=O)[C@@H]1CCC(=O)N1 | inactive
4 | CC[C@H]1OC(=O)[C@H](C)C(=O)[C@H](C)[C@@H](O[C@@H]2O[C@H](C)C[C@H](N(C)C)[C@H]2O)[C@](C)(OC)C[C@@H](C)C(=O)[C@H](C)[C@H]2N(CCCCn3cnc(-c4cccnc4)c3)C(=O)O[C@]12C | inactive
5 | C[N+](C)(C)CCOP(=O)(O)OP(=O)([O-])OC[C@H]1O[C@@H](n2ccc(N)nc2=O)[C@H](O)[C@@H]1O | inactive
6 | Cc1cnc(C(=O)O)c[n+]1[O-] | inactive
7 | C=CC1=C(C(=O)O)N2C(=O)[C@@H](NC(=O)/C(=N/OCC(=O)O)c3csc(N)n3)[C@H]2SC1 (stereo in doubt) | inactive
8 | O=P(O)(O)C(O)(Cn1ccnc1)P(=O)(O)O | inactive
9 | C=CC[N+]1([C@H]2C[C@H]3[C@@H]4CC[C@H]5C[C@H](O)[C@@H](N6CCOCC6)C[C@]5(C)[C@H]4CC[C@]3(C)[C@H]2OC(C)=O)CCCC1 | inactive
10 | CC[C@@H](C)[C@@H](N)C1=N[C@H](C(=O)N[C@@H](CC(C)C)C(=O)N[C@@H](CCC(=O)O)C(=O)N[C@@H](C(=O)N[C@@H]2CCCCNC(=O)[C@@H](CC(N)=O)NC(=O)[C@@H](CC(=O)O)NC(=O)[C@@H](Cc3cnc[nH]3)NC(=O)[C@@H](Cc3ccccc3)NC(=O)[C@@H]([C@H](C)CC)NC(=O)[C@@H](CCCN)NC2=O)[C@@H](C)CC)CS1 (X1-LE[d(aIle)][dK][dOrn][dI][dF][dH][dD][dN]; lactam 4-C) | inactive
11 | Nc1cc(Cl)c(NC2=NCCN2)c(Cl)c1 | inactive
12 | CCOc1ccc(NC(=S)Nc2ccc(OCC)cc2)cc1 | inactive
13 | Cc1cc(=O)c(C(=O)N[C@@H](C(=O)N[C@@H]2C(=O)N3C(C(=O)O)=C(CSc4nnnn4C)CS[C@H]23)c2ccc(O)cc2)c[nH]1 | inactive
14 | CC12CCC(C[N+](C)(CCC[N+](C)(C)C)C1)C2(C)C (centres undefined) | inactive
15 | CN1C(=O)C[C@@H](C(=O)N[C@@H](Cc2cnc[nH]2)C(=O)N2CCC[C@H]2C(N)=O)NC1=O | inactive
16 | COC(=O)[C@H]1[C@H]2C[C@H]3c4[nH]c5ccccc5c4CCN3C[C@H]2CC[C@@H]1O | inactive
17 | CC[C@@H](C)[C@H](N)C(=O)O | inactive

Row | SMILES | Potency
18 | C/C(=C(/CCO)SSCC1CCCO1)N(C=O)Cc1cnc(C)nc1N (centres undefined) | inactive
19 | C=C(Nc1ccc(OCC)cc1)Nc1ccc(OCC)cc1 | inactive
20 | O=C(O)/C=C/C(=O)Nc1ccc(S(=O)(=O)Nc2nccs2)cc1 | inactive
21 | CC(C)=CCC/C(C)=C/CC/C(C)=C/CC/C(C)=C/CC1=C(C)C(=O)c2ccccc2C1=O | inactive
22 | CO/N=C(\C(=O)N[C@@H]1C(=O)N2C(C(=O)O)=C(CSc3nc(C)c(CC(=O)O)s3)CS[C@H]12)c1csc(N)n1 | inactive
23 | COc1ccc(/C=C/C(=O)O)cc1 | inactive
24 | NCC1CCC(C(=O)O)CC1 (centres undefined) | inactive
25 | CCN(CC)CCOC[C@H]1O[C@@H](O)[C@H](OCCN(CC)CC)[C@@H](O)[C@@H]1O | inactive
26 | CCC(=O)OC(OP(=O)(CCCCc1ccccc1)CC(=O)N1C[C@H](C2CCCCC2)C[C@H]1C(=O)O)C(C)C (some centres undefined) | inactive
27 | CC(C)=CCC/C(C)=C/CC/C(C)=C/CC/C=C(\C)CC/C=C(\C)CCC=C(C)C | inactive
28 | CCCCCCCCCC(=O)NO | inactive
29 | NCCO/C=C/[C@H](N)C(=O)O | inactive
30 | N=C(N)n1cccn1 | inactive
31 | Cc1ccc(C(C)(C)c2ccc(C)cc2)cc1 | inactive
32 | CO[C@H]1C[C@H](O[C@H]2[C@H](C)[C@@H](O[C@@H]3O[C@H](C)C[C@H](N(C)C)[C@H]3O)[C@@H](C)C[C@]3(CO3)C(=O)[C@H](C)[C@@H](O)[C@@H](C)[C@@H](C)OC(=O)[C@@H]2C)O[C@@H](C)[C@@H]1O | inactive
33 | CC[C@H]1OC(=O)C[C@@H](O)[C@H](C)[C@@H](O[C@@H]2O[C@H](C)[C@@H](O[C@H]3C[C@@](C)(O)[C@@H](O)[C@H](C)O3)[C@H](N(C)C)[C@H]2O)[C@@H](CC=O)C[C@@H](C)C(=O)/C=C/C(C)=C/[C@@H]1CO[C@@H]1O[C@H](C)[C@@H](O)[C@@H](OC)[C@H]1OC | inactive
34 | O=C1c2c(O)cccc2[C@H]([C@@H]2O[C@H](CO)[C@@H](O)[C@H](O)[C@H]2O)c2cc(CO)cc(O)c21 | inactive

Reference: PubChem BioAssay (Tox21)
